Data taken from PubChem BioAssay (Tox21).
Several values for one entry are separate records, joined by “and”; a condition that tells them apart may be missing. Equal values may be shown once. Results filed as inconclusive are left out. Entries that show only a call come without a potency. Some structures have more than one record in an assay (separate samples or runs), and their calls can disagree. Activity calls are given as the source filed them. Unless noted, calls follow the shape of the dose curve; as a rule, active = well fitted curve in the direction sought with a large enough effect in the repeat runs; inconclusive = weak or mixed curves; inactive = no such curve, though single readings can be large; an effect the other way counts as inactive or inconclusive.

Key:
[1] = qHTS assay to identify small molecule antagonists of the thyroid receptor (TR) signaling pathway - cell viability counter screen (AID 743064); also: nearly all actives have a fitted effect of over 50% in size; also: potency is read from the fitted curve at half-maximal effect
Summary of the method: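 Viability of T3-stimulated (1 nM final) GH3.TRE-Luc cells is measured by CellTiter-Fluor fluorescence after 23.5 h compound exposure at 37 °C plus 30 min reagent incubation.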

[2] = tested on: thyroid hormone receptor (rat, GH3 cells); assay: qHTS assay to identify small molecule agonists of the thyroid receptor (TR) signaling pathway (AID 743066; calls by dose curve)
[3] = target: Estrogen receptor (Homo sapiens) (UniProt P03372); assay: qHTS assay to identify small molecule antagonists of the estrogen receptor alpha (ER-alpha) signaling pathway (AID 743069; active = well fitted curve in the direction sought with a large enough effect in the signal ratio in the repeat runs, not every such curve was filed as active; the % refers to the signal ratio)
Summary of the method: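 In this cell-based reporter format, GripTite HEK293 cells harbouring ER-alpha-UAS-bla were grown overnight with 2% charcoal-stripped FBS, dosed with DMSO-dissolved compounds, then challenged with 17beta-estradiol. After 18 hr at 37C, beta-lactamase activity was detected by FRET fluorescence.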

[4] = qHTS assay to identify small molecule antagonists of the estrogen receptor alpha (ER-alpha) signaling pathway - cell viability counter screen (AID 743074; calls by dose curve; also: nearly all actives have a fitted effect of over 45% in size)
[5] = target: Estrogen receptor (Homo sapiens) (UniProt P03372); assay: qHTS assay to identify small molecule agonists of the estrogen receptor alpha (ER-alpha) signaling pathway (AID 743075; calls by dose curve)
[6] = target: Estrogen receptor (Homo sapiens) (UniProt P03372); assay: qHTS assay to identify small molecule agonists of the estrogen receptor alpha (ER-alpha) signaling pathway using the BG1 cell line (AID 743079); also: nearly all actives have a fitted effect of over 20% in size; also: potency is read from the fitted curve at half-maximal effect
[7] = qHTS assay to identify small molecule antagonists of the estrogen receptor alpha (ER-alpha) signaling pathway using the BG1 cell line (AID 743080; calls by dose curve;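 also: BG1 cells stimulated with 17beta-estradiol alongside compound; series mostly up to about 70 µM; nearly all actives have a fitted effect of over 25% in size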)
Summary of the method: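 BG1-Luc-4E2 cells (endogenous full-length ER-alpha, stable 4×ERE-luciferase) were starved 5 days in phenol-red-free medium with 10% charcoal-stripped FBS, plated 24 h, then given compound plus 17beta-estradiol for 21.5 h at 37 C; ONE-Glo luminescence read after 30 min.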

[8] = qHTS assay to identify small molecule antagonists of the estrogen receptor alpha (ER-alpha) signaling pathway using the BG1 cell line - cell viability counter screen (AID 743081);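 also: compound given together with 17beta-estradiol as the ER stimulus; nearly all actives have a fitted effect of over 45% in size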; also: potency is read from the fitted curve at half-maximal effect
Aromatase (Homo sapiens) = Aromatase (Homo sapiens) (UniProt P11511); assay: qHTS assay to identify aromatase inhibitors (AID 743083); also: series mostly up to about 70 µM; nearly all actives have a fitted effect of over 55% in size
[9] = qHTS assay to identify aromatase inhibitors - cell viability counter screen (AID 743084);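 also: cells stimulated with testosterone during compound exposure; nearly all actives have a fitted effect of over 55% in size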; also: potency is read from the fitted curve at half-maximal effect
[10] = qHTS assay to identify small molecule that activate the aryl hydrocarbon receptor (AhR) signaling pathway - cell viability counter screen (AID 743086);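 also: HepG2 liver cells carrying the AhR DRE luciferase reporter; series mostly up to about 70 µM; nearly all actives have a fitted effect of over 45% in size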
Summary of the method: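 HepG2-AhR-luc (HG2L7.5c1) cells, 4000/well, treated 24 h at 37 C with compound; viability measured as CellTiter-Fluor fluorescence after 30 min in the same wells as the luciferase read.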

[11] = target: Peroxisome proliferator-activated receptor gamma (Homo sapiens) (UniProt P37231); assay: qHTS assay to identify small molecule agonists of the peroxisome proliferator-activated receptor gamma (PPARg) signaling pathway (AID 743094; active = well fitted activation curve with a large enough effect in the signal ratio in the repeat runs, not every such curve was filed as active; the % refers to the signal ratio)
Summary of the method: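 Agonism was assessed in a beta-lactamase reporter system, HEK293H cells with a stably integrated UAS-bla construct under PPARg control; the 17 h treatment at 37C preceded a 1 h room-temperature FRET substrate read.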

[12] = qHTS assay to identify small molecule antagonists of the peroxisome proliferator-activated receptor gamma (PPARg) signaling pathway - cell viability counter screen (AID 743194); also: nearly all actives have a fitted effect of over 55% in size
Summary of the method: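 Cytotoxicity counter screen in PPARg-bla HEK293H cells, same wells as reporter assay. Compounds plus 50 nM rosiglitazone (final) for 17 h at 37 C, then viability read by CellTiter-Glo luminescence.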

[13] = qHTS assay for small molecule agonists of the antioxidant response element (ARE) signaling pathway (AID 743202; active = well fitted activation curve with a large enough effect in the signal ratio in the repeat runs, not every such curve was filed as active; the % refers to the signal ratio; also: potency is read from the fitted curve at half-maximal effect)
Summary of the method: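 HepG2 ARE-bla cells; 16 h treatment at 37 C; FRET-based beta-lactamase fluorescence read after 2 h substrate incubation at room temperature.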

[14] = qHTS assay for small molecule agonists of the antioxidant response element (ARE) signaling pathway - cell viability counter screen (AID 743203; calls by dose curve; also: nearly all actives have a fitted effect of over 55% in size)
Summary of the method: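 ATP content via CellTiter-Glo luminescence served as the viability measure. Cells: ARE-bla HepG2, 2,000 per well. Exposure: 16 hrs, 37C/5% CO2.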

[15] = qHTS assay for small molecule activators of the heat shock response signaling pathway - cell viability counter screen (AID 743209); also: nearly all actives have a fitted effect of over 50% in size
Summary of the method: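 Compounds dissolved in DMSO were added to overnight-plated HSE-bla HeLa cells and left 5 h at 37 C. Cell viability was quantified by luminescence using CellTiter-Glo.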

[16] = qHTS assay for small molecule activators of the heat shock response signaling pathway (AID 743210; active = well fitted activation curve with a large enough effect in the signal ratio in the repeat runs, with a control signal flat, not every such curve was filed as active; the % refers to the signal ratio;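 also: HeLa cells with beta-lactamase reporter driven by heat shock elements; series mostly up to about 63 µM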)
Summary of the method: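 Following overnight attachment, HSE-bla HeLa cells received test compounds for 5 h at 37 C; beta-lactamase activity was then detected via FRET substrate fluorescence.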

[17] = target: Aryl hydrocarbon receptor (Homo sapiens) (UniProt P35869); assay: qHTS assay to identify small molecule that activate the aryl hydrocarbon receptor (AhR) signaling pathway (AID 743085);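 also: HG2L7.5c1 human HepG2 liver cells with stably integrated DRE-driven firefly reporter; series mostly up to about 70 µM; nearly all actives have a fitted effect of over 15% in size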
Summary of the method: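 A multiplexed format paired cell viability (CellTiter-Fluor fluorescence) with AhR-dependent luciferase output (ONE-Glo luminescence) in the same wells of HepG2 DRE-luc cells after 24 h compound exposure at 37C.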

[18] = target: Peroxisome proliferator-activated receptor gamma (Homo sapiens) (UniProt P37231); assay: qHTS assay to identify small molecule antagonists of the peroxisome proliferator-activated receptor gamma (PPARg) signaling pathway (AID 743191; calls by dose curve; also: series mostly up to about 63 µM; nearly all actives have a fitted effect of over 30% in size)
Summary of the method: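 GeneBLAzer PPARg UAS-bla HEK293H cells, 5 h post-plating, exposed to compounds 17 h at 37C. LiveBLAzer B/G FRET substrate added for 1 h at room temperature; beta-lactamase reporter read by fluorescence intensity.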

[19] = qHTS assay to identify small molecule antagonists of the thyroid receptor (TR) signaling pathway (AID 743065)
Summary of the method: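 GH3.TRE-Luc rat pituitary cells (two TREs driving luciferase) were dosed with compound, then stimulated with 1 nM T3 (final) for 23.5 h at 37 C. ONE-Glo luminescence was the read-out, with CellTiter-Fluor fluorescence as the cytotoxicity counter-screen.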

Peroxisome proliferator-activated receptor gamma (Homo sapiens), sequence (P37231 whole entry, looked up): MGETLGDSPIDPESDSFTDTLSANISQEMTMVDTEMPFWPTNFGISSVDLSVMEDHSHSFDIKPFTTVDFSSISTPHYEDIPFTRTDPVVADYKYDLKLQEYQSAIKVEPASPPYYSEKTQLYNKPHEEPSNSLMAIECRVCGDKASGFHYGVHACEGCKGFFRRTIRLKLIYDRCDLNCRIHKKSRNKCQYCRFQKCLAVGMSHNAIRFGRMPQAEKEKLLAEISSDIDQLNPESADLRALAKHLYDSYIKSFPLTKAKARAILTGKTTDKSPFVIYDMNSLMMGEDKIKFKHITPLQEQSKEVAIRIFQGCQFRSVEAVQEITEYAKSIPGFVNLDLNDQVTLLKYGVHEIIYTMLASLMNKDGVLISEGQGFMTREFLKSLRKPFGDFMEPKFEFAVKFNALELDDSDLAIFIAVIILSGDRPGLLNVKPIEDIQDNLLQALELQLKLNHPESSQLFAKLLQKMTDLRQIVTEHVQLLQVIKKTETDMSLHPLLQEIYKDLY
Aromatase (Homo sapiens), sequence (P11511 whole entry, looked up): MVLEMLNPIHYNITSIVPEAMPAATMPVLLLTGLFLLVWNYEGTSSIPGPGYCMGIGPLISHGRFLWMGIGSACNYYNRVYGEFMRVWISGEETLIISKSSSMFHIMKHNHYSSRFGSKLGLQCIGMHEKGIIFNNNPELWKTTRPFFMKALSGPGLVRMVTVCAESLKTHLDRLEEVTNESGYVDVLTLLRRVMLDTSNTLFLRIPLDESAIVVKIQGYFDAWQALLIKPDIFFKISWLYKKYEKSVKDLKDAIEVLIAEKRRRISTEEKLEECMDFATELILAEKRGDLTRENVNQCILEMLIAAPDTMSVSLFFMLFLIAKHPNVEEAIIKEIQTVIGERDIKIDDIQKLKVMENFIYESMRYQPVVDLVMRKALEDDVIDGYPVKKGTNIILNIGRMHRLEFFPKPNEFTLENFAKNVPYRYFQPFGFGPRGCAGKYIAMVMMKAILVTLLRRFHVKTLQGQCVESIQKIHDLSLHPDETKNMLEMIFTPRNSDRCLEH
Aryl hydrocarbon receptor (Homo sapiens), sequence (P35869 whole entry, looked up): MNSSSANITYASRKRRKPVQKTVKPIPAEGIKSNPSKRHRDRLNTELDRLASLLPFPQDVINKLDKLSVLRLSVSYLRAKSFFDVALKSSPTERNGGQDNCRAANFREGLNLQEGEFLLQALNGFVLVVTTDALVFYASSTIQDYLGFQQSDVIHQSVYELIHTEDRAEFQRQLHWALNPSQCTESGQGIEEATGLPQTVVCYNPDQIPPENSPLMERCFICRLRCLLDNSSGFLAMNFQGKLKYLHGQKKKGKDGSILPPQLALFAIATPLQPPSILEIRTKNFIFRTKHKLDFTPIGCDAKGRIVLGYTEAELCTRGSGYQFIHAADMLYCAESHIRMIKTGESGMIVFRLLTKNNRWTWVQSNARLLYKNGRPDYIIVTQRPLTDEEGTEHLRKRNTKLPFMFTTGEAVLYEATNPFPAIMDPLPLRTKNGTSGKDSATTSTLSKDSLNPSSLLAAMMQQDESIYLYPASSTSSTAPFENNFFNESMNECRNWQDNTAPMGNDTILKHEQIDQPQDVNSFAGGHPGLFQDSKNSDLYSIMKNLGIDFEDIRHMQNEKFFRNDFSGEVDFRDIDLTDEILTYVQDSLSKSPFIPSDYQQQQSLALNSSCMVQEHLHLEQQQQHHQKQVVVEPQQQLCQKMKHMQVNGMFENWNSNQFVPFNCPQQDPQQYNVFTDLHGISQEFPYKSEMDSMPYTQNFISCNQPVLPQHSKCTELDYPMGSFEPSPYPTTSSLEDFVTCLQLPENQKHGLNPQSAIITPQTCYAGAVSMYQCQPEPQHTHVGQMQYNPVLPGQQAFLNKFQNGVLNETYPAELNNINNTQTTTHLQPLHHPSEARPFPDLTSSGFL
Estrogen receptor (Homo sapiens), sequence (P03372 whole entry, looked up): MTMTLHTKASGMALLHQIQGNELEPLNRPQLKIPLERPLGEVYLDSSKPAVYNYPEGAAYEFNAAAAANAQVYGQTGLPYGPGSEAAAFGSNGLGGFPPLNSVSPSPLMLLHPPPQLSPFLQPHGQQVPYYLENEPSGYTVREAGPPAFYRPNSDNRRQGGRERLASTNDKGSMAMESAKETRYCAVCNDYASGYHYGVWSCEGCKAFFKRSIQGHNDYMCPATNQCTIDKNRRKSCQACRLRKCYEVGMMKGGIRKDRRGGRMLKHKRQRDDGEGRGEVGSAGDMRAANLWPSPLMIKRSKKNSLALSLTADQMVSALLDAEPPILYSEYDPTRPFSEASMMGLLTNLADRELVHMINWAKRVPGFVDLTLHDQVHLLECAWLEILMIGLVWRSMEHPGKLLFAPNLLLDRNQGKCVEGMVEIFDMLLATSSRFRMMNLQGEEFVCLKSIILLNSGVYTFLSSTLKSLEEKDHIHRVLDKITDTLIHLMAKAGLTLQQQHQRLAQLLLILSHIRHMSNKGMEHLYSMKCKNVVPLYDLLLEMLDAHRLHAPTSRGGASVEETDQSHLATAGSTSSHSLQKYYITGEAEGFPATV

SMILES | Potency [1] | outcome [2] | Potency [3] | Potency [4] | Potency [5] | Potency [6] | Potency [7] | Potency [8] | Potency (Aromatase (Homo sapiens)) | Potency [9] | Potency [10] | outcome [11] | Potency [12] | Potency [13] | Potency [14] | Potency [15] | outcome [16] | Potency [17] | Potency [18] | Potency [19]
C=C(C)C(=O)OCCCCCC | inactive | inactive | inactive | inactive | inactive | inactive | inactive | inactive | inactive | inactive | inactive | inactive | inactive | inactive | inactive | inactive | inactive | – | – | –
OC1CCCC1 | inactive | inactive | inactive | inactive | inactive | inactive | inactive | inactive | inactive | inactive | inactive | inactive | inactive | inactive | inactive | inactive | – | inactive | inactive | –
NC(=O)/N=N/C(N)=O | inactive | inactive | inactive | – | inactive | inactive | inactive | inactive | inactive | inactive | inactive | inactive | inactive | inactive | inactive | inactive | – | inactive | – | –
CS(=O)(=O)Nc1ccc([N+](=O)[O-])cc1Oc1ccccc1 | inactive | inactive | – | inactive | – | – | – | inactive | inactive | inactive | inactive | – | inactive | – | inactive | inactive | inactive | inactive | – | inactive
CC(C)(CO)COC(=O)C(C)(C)CO | inactive | inactive | inactive | inactive | inactive | inactive | inactive | inactive | inactive | inactive | inactive | inactive | inactive | inactive | inactive | inactive | – | inactive | inactive | –
COCC(=O)O | inactive | inactive | inactive | inactive | inactive | inactive | inactive | inactive | inactive | inactive | inactive | inactive | inactive | inactive | inactive | inactive | inactive | inactive | inactive | –
O=[N+]([O-])c1cc(N(CCO)CCO)ccc1NCCO | 61 µM (active) | inactive | inactive | inactive | inactive | inactive | – | 48.5 µM (active) | – | 48.5 µM (active) and 61.1 µM (active) | – | – | inactive | inactive | inactive | inactive | – | inactive | – | –
O=[N+]([O-])C(CO)(CO)CO | inactive | inactive | inactive | inactive | inactive | inactive | inactive | inactive | inactive | inactive | inactive | inactive | inactive | 33.9 µM (active) and 21.7 µM (active) | inactive | inactive | inactive | inactive | inactive | –
Clc1cc(Cl)c(Cl)cc1Cl | inactive | inactive | inactive | inactive | inactive | 62.1 µM (active) and inactive | inactive | inactive | inactive | inactive | inactive | inactive | inactive | inactive | inactive | inactive | inactive | inactive | inactive | –
CCCCOCCOCCOC(=O)CCCCC(=O)OCCOCCOCCCC | inactive | inactive | inactive | inactive | inactive | inactive | inactive | inactive | inactive | inactive | inactive | inactive | inactive | inactive | inactive | inactive | inactive | inactive | inactive | –
C=C(C)C(=O)OCCCCCCCCCCCC | inactive | inactive | inactive | inactive | inactive | inactive | inactive | inactive | inactive | inactive | inactive | inactive | inactive | inactive | inactive | inactive | inactive | inactive | inactive | –
COC(=O)c1ccc(C(=O)OC)cc1 | inactive | inactive | inactive | inactive | inactive | inactive | inactive | inactive | inactive | inactive | inactive | inactive | inactive | inactive | inactive | inactive | – | inactive | inactive | –
COC(=O)c1ccccc1O | inactive | inactive | inactive | inactive | inactive | 23.7 µM (active) and inactive | inactive | inactive | inactive | inactive | inactive | – | inactive | inactive | inactive | inactive | – | inactive | – | –
